# Measured values as given in PubChem BioAssay AID1476 (National Center for Advancing Translational Sciences (NCATS), 2009).
# Out of some 200,000 compounds screened, about 4,500 (2.2%) were called active. Inconclusive results (about 12%) are left out. The full list was thinned out, with actives kept by preference. Unmarked numbers belong to inactive results. Calls come from the whole dose curve; as a rule, active = well fitted inhibition curve with a large enough effect; inconclusive = small, poorly fitted or top-dose-only effect, or effect the other way; inactive = flat fitted curve, though single readings scatter.
# Target: Cruzipain (Trypanosoma cruzi) (UniProt P25779)
# Assay: qHTS Assay for Promiscuous and Specific Inhibitors of Cruzain (without detergent); note: nearly all actives have a fitted effect of over 40% in size;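 for max response, negative = inhibition: plate controls were enzyme without inhibitor for no effect and buffer without enzyme for full effect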
# Conditions: purified cruzain, Z-FR-AMC fluorescence, no detergent
# How it was run: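 Detergent-free condition (0.00005% Triton X-100) in acetate buffer pH 5.5 with DTT. 1.5 nM enzyme and compound were pre-mixed 15 min, then 2 uM Z-FR-AMC substrate added; reaction progress from fluorescence change between first and third reads (60 s).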
# Potency is the fitted concentration of half-maximal effect.
# Cruzipain (Trypanosoma cruzi), sequence (P25779 123-467 limits assumed): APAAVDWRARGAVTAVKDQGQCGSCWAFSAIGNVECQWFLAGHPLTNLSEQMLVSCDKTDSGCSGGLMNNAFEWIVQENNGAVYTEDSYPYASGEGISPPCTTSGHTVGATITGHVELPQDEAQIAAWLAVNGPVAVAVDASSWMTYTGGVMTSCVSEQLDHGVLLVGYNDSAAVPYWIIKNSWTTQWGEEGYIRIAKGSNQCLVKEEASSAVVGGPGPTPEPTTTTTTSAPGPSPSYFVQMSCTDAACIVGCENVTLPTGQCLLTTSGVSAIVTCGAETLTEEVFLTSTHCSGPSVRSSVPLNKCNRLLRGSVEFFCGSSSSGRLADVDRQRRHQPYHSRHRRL
SMILES,"max response, negative = inhibition [%]",Potency
COc1ccc(CCNc2ncnc3onc(-c4ccc(Cl)cc4)c23)c(OC)c1,-2.97,
CCOC(=O)c1c(-c2cccc(C)c2)csc1NC(=O)c1c(-c2ccccc2)noc1C,,7.94 µM (active)
COc1ccc(-n2nc(C(=O)NCCc3ccc(Cl)cc3)c3c4ccccc4n(C)c3c2=O)cc1Cl,-5.4,
Cc1c(C)n(Cc2ccc(Cl)cc2)c2ccc(C(=O)N3CCN(c4ccccc4F)CC3)cc12,,12.6 µM (active)
CCOc1ccc(Nc2oc(/C=C/c3ccc(F)cc3)nc2C#N)cc1,-13.4,
CC(Sc1nc2ccccc2c(=O)n1Cc1ccco1)C(=O)c1ccccc1 (centres undefined),-8.72,
COc1ccc(C2C(=O)N(C3CCCCCC3)CC(=O)N2CCc2ccc(Cl)cc2)cc1OC (centres undefined),10.9,
COc1ccc(CCC(=O)NCCc2csc(-c3ccc(Cl)cc3)n2)cc1,28.2,
CC(=O)c1ccc(NC(=O)CSc2nnc(NC(=O)Nc3ccccc3)s2)cc1,10.4,
CCn1c(C)c(C)c2cc(C(=O)N3CCN(c4cccc(C)c4C)CC3)ccc21,-25.1,
O=C1OCCN1C(=O)[C@H]1[C@H](c2ccc(Cl)cc2)C(c2cccc(Cl)c2)=NN1c1ccc(Br)cc1,,8.91 µM (active)
COc1cccc(Cn2c(SCc3ccc(C(=O)N4CCC(C)CC4)cc3)nc3ccncc32)c1,6.55,
CCCC12CN3CC(CCC)(CN(C1)C3c1c[nH]c3ccc(OC)cc13)C2=O (centres undefined),15.7,
Cc1ccccc1-c1nc2cc(NC(=O)c3cccc(OCCC(C)C)c3)ccc2o1,-8.64,
Cc1cc(Br)ccc1NC(=O)Cn1cnc2sc(C)c(S(=O)(=O)N3CCN(C)CC3)c2c1=O,-2.69,
COC(=O)c1ccc(C2C(C(=O)Nc3ccccc3)=C(C)Nc3nc4ccccc4n32)cc1 (centres undefined),-6.78,
COc1ccccc1NC(=O)CN1C(=O)c2ccccc2Sc2ccc(C(=O)N3CCCC3)cc21,4.29,
COc1c(C)cccc1C(=O)Nc1cc(Cl)ccc1N1CCOCC1,-1.36,
CN1CCN(C(CNC(=O)c2ccccc2F)c2ccc3c(c2)OCO3)CC1 (centres undefined),7.63,
Cc1cccc(-n2ccnc2SCC(=O)Nc2cc(C(F)(F)F)ccc2Cl)c1,-5.01,
Oc1ccc(O)c2c(O)cccc12,,12.6 µM (active)
Cc1ccccc1NC(=O)Cn1c(=O)n(Cc2ccco2)c(=O)c2ccc(C(=O)NC3CCCC3)cc21,4.88,
Cc1nc(C)c(-c2csc(NCCc3ccccc3)n2)s1,-11.5,

SMILES,"max response, negative = inhibition [%]",Potency
COc1ccc(CN2C(=O)CC(Cc3ccc(C)cc3)C2=O)cc1OC (centres undefined),-8.47,
Cc1cccc(-n2c(SCC(N)=O)nc3c(c2=O)C2(CCCCC2)Cc2ccccc2-3)c1,-0.318,
COc1cc(NC(=O)Nc2ccc(C)cc2)cc([N+](=O)[O-])c1,-24.4,
Cc1ccc(C)c(Cn2c(=O)n(CCC(=O)NCc3ccc4c(c3)OCO4)c(=O)c3sccc32)c1,-5.68,
COC(=O)c1ccccc1NC(=O)c1cnn(-c2ccc(F)cc2)c1-n1cccc1,3.91,
Cc1ccc2oc(=O)c3cnn(CC(=O)N4CCN(c5cccc(Cl)c5)CC4)c3c2c1,-11.7,
CC(=O)c1c(Nc2ccccc2)sc(C(=O)c2ccccc2)c1C,5.34,
COc1ccc(C2CC(c3cccs3)=NN2C(=O)COC(=O)c2cc3ccccc3cc2O)cc1OC (centres undefined),,12.6 µM (active)
CCOc1ccccc1Nc1nnc(SCc2ccc(C(=O)OC)o2)s1,2.33,
CCOC(=O)c1ccc(-c2ccc(/C=C(\C#N)C(=O)Nc3ccc(C)cc3)o2)cc1,-9.9,
Cc1cccc(CSc2nc3ccncc3n2Cc2ccc(C(=O)O)cc2)c1,-13.3,
CC(C)C(=O)Nc1cccc(C(=O)Nc2ccc3c(c2)OCO3)c1,-8.97,
O=C(c1cc2sccc2n1Cc1ccc(F)cc1)N1CCc2ccccc21,,25.1 µM (active)
O=C(Cc1ccc(Cl)cc1)NCC(c1cccs1)S(=O)(=O)c1ccc(Cl)cc1 (centres undefined),1.56,
CCc1ccc(-c2cc(C(=O)NCc3ccco3)c3ccccc3n2)s1,-8.4,
O=S(=O)(c1ccccc1)c1nc(-c2ccc(Cl)cc2Cl)oc1N1CCCCC1,-16.2,
CC(=O)CCC(=O)c1ccc2ccccc2c1,1.86,
Cc1cccc(-n2c(C)cc(/C=N/NC(N)=S)c2C)c1,-26.1,
CCOC(=O)c1ccc(NC(=O)CC2C(=O)N(c3cccc(OC)c3)C(=O)N2C2CCCCC2)cc1 (centres undefined),-1.66,
COc1ccc(CCNC(=O)CCc2c(C)nc3c(c(C)nn3-c3ccc(C)c(C)c3)c2C)c(OC)c1OC,0.259,
CCOc1ccc2nc(Cl)c(C3CC(c4ccccc4)=NN3C(=O)c3cccs3)cc2c1 (centres undefined),,7.94 µM (active)
FC(F)(F)c1cc(-c2cccs2)nc(NCc2ccco2)n1,-1.04,
COc1ccc(-c2[nH]c3c(c2-c2c(-n4cccc4)n(C)c(=O)n(C)c2=O)c(=O)n(C)c(=O)n3C)cc1,-3.26,

SMILES,"max response, negative = inhibition [%]",Potency
COc1ccc(C)cc1NC(=O)C(OC(=O)c1cccc(S(=O)(=O)N(C)c2ccccc2)c1)c1ccccc1 (centres undefined),,7.94 µM (active)
COc1cccc(OCCn2c(-c3ccc(Br)cc3)nc3ccccc3c2=O)c1,-14.8,
O=c1cc(CN2CCN(S(=O)(=O)/C=C/c3ccccc3)CC2)c2ccc(O)cc2o1,-11.9,
COc1ccc(N2CC(C(=O)NCCS(=O)(=O)N3CCN(c4ccccc4)CC3)CC2=O)cc1 (centres undefined),3.76,
CCN(CC)c1nn2c(=O)c(C(=O)NCCc3ccccc3)cnc2s1,-4.42,
COc1ccc(CCNC(=O)CCCCn2c(=O)c3ccccc3n(Cc3ccccc3C)c2=O)cc1OC,-7.48,
Cc1cc(C)cc(NC(=O)CSc2oc(-c3ccccc3)nc2S(=O)(=O)c2ccc(Cl)cc2)c1,-6.39,
CSc1ccc(CCNC(=O)C2CCN(c3nnc(-n4cccc4)s3)CC2)cc1,,31.6 µM (active)
COc1ccc(NC(=O)Cn2c(=O)n(Cc3ccc(C(=O)NCc4ccccc4Cl)cc3)c(=O)c3ccccc32)cc1,,10 µM (active)
O=C(Nc1ccc(N2C(=O)c3cccc4cccc(c34)C2=O)cc1)c1ccc(N2CCCCC2)c([N+](=O)[O-])c1,,7.94 µM (active)
CN(C(=O)CSc1nc(C2CC2)nc2ccccc12)c1nc(-c2ccccc2)cs1,,3.16 µM (active)
O=C(Cn1c(=O)n(Cc2ccccc2)c(=O)c2sc3ccccc3c21)Nc1ccccc1F,9.77,
O=[N+]([O-])c1ccc(N2CCN(S(=O)(=O)c3ccc4ccccc4c3)CC2)cc1NCc1ccco1,,7.94 µM (active)
Cc1ccc(N2C(=O)C(Cc3ccccc3)NC2=S)cc1 (centres undefined),-8.99,
Cc1ccsc1C(=O)OCC(=O)c1cc2ccccc2o1,2.71,
O=C(CCSCc1ccccc1F)N1CCN(c2ccc(Cl)cc2)CC1,2.72,
CCCn1c2ccccc2c2cnn(CC(=O)N3CCCC(C(=O)OCC)C3)c(=O)c21 (centres undefined),-0.857,
CC1CCc2noc(NC(=O)c3ccc([N+](=O)[O-])cc3)c2C1 (centres undefined),3.94,
Cc1ccc(-n2nc3ccc(NC(=O)/C=C/c4ccco4)cc3n2)cc1C,,12.6 µM (active)
CCC(C)Nc1oc(-c2ccc(COc3ccc(Cl)cc3)o2)nc1C#N (centres undefined),2.48,
Cc1ccc2oc3c(c(=O)c2c1)C(c1ccc(O)cc1)N(Cc1ccc2c(c1)OCO2)C3=O (centres undefined),3.18,
Cc1cc2c(c(=O)n1Cc1ccco1)C(c1ccccc1)C(C#N)=C(N)O2 (centres undefined),-4.14,
CCCCCn1c(=O)[nH]c2cc(C(=O)NCCN(C)CCCC)ccc2c1=O,2.28,

SMILES,"max response, negative = inhibition [%]",Potency
COc1ccc(OC)c2sc(N3CCN(C(=O)C4COc5ccccc5O4)CC3)nc12 (centres undefined),-0.959,
CCc1ccc(S(=O)(=O)c2nnn3c2nc(NCc2ccccc2OC)c2cc(Cl)ccc23)cc1,-14.3,
COc1ccc(C(=O)Nc2cc(C)ccc2NC(=O)COc2ccccc2)cc1,2.68,
O=C(NCc1ccccn1)c1cc(-c2ccccc2Cl)on1,-2.8,
CCCc1nnc(NC(=O)c2cccs2)s1,0.875,
COc1ccc(OC)c(C2C3=C(N=c4s/c(=C\c5cccc(O)c5)c(=O)n42)c2ccccc2CC3)c1 (centres undefined),,3.16 µM (active)
CC1=C(C(=O)OCc2ccc(C)cc2)C(c2ccccc2Cl)CC(=O)N1 (centres undefined),4.48,
CSc1ccc(C2C(C(=O)Nc3ccccc3)=C(C)Nc3nc4ccccc4n32)cc1 (centres undefined),-7.45,
Cc1cc(=O)[nH]c(SCC(=O)N2c3ccccc3CC2C)n1 (centres undefined),-2.54,
COc1ccc(-c2nc3c4ccccc4n(CC(=O)Nc4ccc(C(C)=O)cc4)c(=O)n3n2)cc1,12.6,
CCOCCn1ccc2c(OCC(=O)NCc3ccc(C)cc3)cccc2c1=O,4.16,
CCOC(=O)c1cn(CC(=O)Nc2ccc(C(C)C)cc2)nn1,3.14,
CCOc1ccc(CNC(=O)Cn2cc3c(n2)-c2c(oc(C(=O)N4CCCC4)c2C)CC3)cc1,23.3,
N#Cc1ccc(-c2ccc(Cl)cc2)nc1Oc1ccc(F)cc1,,25.1 µM (active)
O=c1cc(-c2ccc(O)c(O)c2)oc2cccc(O)c12,0.411,
CCOc1ccccc1NC(=O)Cn1nnc(C(=O)Nc2ccc(C)c(C)c2)c1N,0.467,
COc1ccc(NS(=O)(=O)c2cc3c4c(c2)CC(=O)N4CCC3)cc1Cl,-28.2,
COc1cc(OC)c(NC(=O)c2c3c(nn2C)-c2ccccc2SC3)cc1Cl,-6.8,
COc1cc(NS(=O)(=O)c2ccccc2)ccc1-n1nc(C)cc1C,4.04,
Cc1ccc2nc(/C(C#N)=C/c3ccccc3F)[nH]c2c1,-17.7,
